Source: the supplement of paper PMC11865577
Structures can show the parent of a compound that is named as a salt.

Columns and labels:
Experiment in all cases: normalised indicator fluorescence (fraction of RNA + indicator signal without compound); higher = less displacement of indicator (weaker competition)
Conditions in all cases: compound concentration: 5 uM, 30 min
hsa-mir-191 loop = test system: hsa-mir-191 loop
In short: (§1)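 Indicator fluorescence, corrected by subtracting the buffer-plus-indicator blank and normalized to the RNA-plus-indicator signal without compound, is given as the mean of two independent experiments. The buffer was 20 mM phosphate pH 7.0, 20 mM NaCl and 80 mM KCl, with TO-PRO-1 or TO-PRO-3 and RNA in 96-well plates. Plates were read 30 min after compound addition (about 5 uM final) on an Infinite 200 PRO, exciting at 485 or 620 nm.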

hsa-mir-21 loop = test system: hsa-mir-21 loop
In short: as §1

hsa-mir-221 loop = test system: hsa-mir-221 loop
In short: as §1

hsa-mir-374a loop = test system: hsa-mir-374a loop
In short: as §1

hsa-mir-6850 loop = test system: hsa-mir-6850 loop
In short: as §1

[1] = indicator: TO-PRO-1 0.1 uM, RNA concentration: 0.1 uM
[2] = indicator: TO-PRO-3 0.5 uM, RNA concentration: 0.5 uM

Row | SMILES | normalised indicator fluorescence (hsa-mir-191 loop; [1]) | normalised indicator fluorescence (hsa-mir-191 loop; [2]) | normalised indicator fluorescence (hsa-mir-21 loop; [1]) | normalised indicator fluorescence (hsa-mir-21 loop; [2]) | normalised indicator fluorescence (hsa-mir-221 loop; [1]) | normalised indicator fluorescence (hsa-mir-221 loop; [2]) | normalised indicator fluorescence (hsa-mir-374a loop; [1]) | normalised indicator fluorescence (hsa-mir-374a loop; [2]) | normalised indicator fluorescence (hsa-mir-6850 loop; [1]) | normalised indicator fluorescence (hsa-mir-6850 loop; [2])
1 | NC(=O)c1ccccc1Nc1ccnc(Nc2cccc(O)c2)n1 | 0.949 | 1.02 | 0.974 | 1.02 | 0.967 | 0.979 | 1.12 | 1.2 | 0.993 | 1.04
2 | N#CC(c1ccnc(OCc2ccc(CN3CCOCC3)cc2)n1)c1nc2ccccc2s1 (stereo not given) | 1.03 | 0.659 | 1.14 | 0.839 | 1.37 | 0.837 | 1.26 | 0.694 | 0.827 | 0.505
3 | CO[C@H]1/C=C/O[C@@]2(C)Oc3c(C)c(O)c4c(c3C2=O)C2=NC3(CCN(CC(C)C)CC3)NC2=C(NC(=O)/C(C)=C\C=C\[C@H](C)[C@H](O)[C@@H](C)[C@@H](O)[C@@H](C)[C@H](OC(C)=O)[C@@H]1C)C4=O [Rifabutin] | 1.04 | 1.01 | 1.03 | 0.969 | 0.997 | 1.01 | 1.34 | 1.04 | 0.991 | 1.07
4 | CC1=C[C@]2(O)O[C@@]3(CC2=C(C)C)[C@@H](C)CC[C@@H]13 [Curcumenol] | 1 | 1.02 | 1.06 | 1.04 | 1.01 | 1.31 | 1.08 | 1.33 | 1.02 | 0.985
5 | O=CN1CC/C(=C/c2ccc3c(c2)OCO3)C1=O | 1.04 | 1.04 | 0.922 | 1.01 | 1.03 | 0.986 | 1.1 | 1.08 | 1 | 1.03
6 | C[C@@H]1O[C@@H](Oc2c(-c3cc(O)c(O)c(O)c3)oc3cc(O)cc(O)c3c2=O)[C@H](O)[C@H](O)[C@H]1O [Myricetrin] | 0.952 | 1.05 | 0.962 | 1.07 | 0.97 | 1.09 | 1.07 | 1.17 | 0.944 | 1.08
7 | CC(=O)c1ccc(S(=O)(=O)NC(=O)NC2CCCCC2)cc1 [Acetohexamide] | 0.972 | 1.04 | 0.846 | 1.09 | 1.08 | 1.05 | 1.18 | 1.21 | 0.908 | 1.08
8 | CC(=O)Oc1c(C)c(C)c2c(c1C)CCC(C)(CCC[C@H](C)CCC[C@H](C)CCCC(C)C)O2 (stereo not given in full) [Vitamin E Acetate] | 1.01 | 1.05 | 0.923 | 1.04 | 1.1 | 1.05 | 1.01 | 1.02 | 0.957 | 1.02
9 | COC1=C2C[C@@H](C)C[C@H](OC)[C@H](O)[C@@H](C)/C=C(\C)[C@H](OC(N)=O)[C@@H](OC)/C=C\C=C(/C)C(=O)NC(=CC1=O)C2=O [Geldanamycin] | 1.09 | 1.08 | 1.04 | 1.05 | 1.04 | 1.09 | 1.11 | 1.31 | 1.09 | 1.02
10 | COc1nccnc1NS(=O)(=O)c1ccc(NC(=O)/C=C/c2ccc([N+](=O)[O-])s2)cc1 [Necrosulfonamide] | 1.12 | 1.02 | 0.985 | 1.08 | 1.01 | 1.08 | 1.05 | 1.18 | 0.886 | 1
11 | CC(C)=CCC[C@](C)(O[C@@H]1O[C@H](CO)[C@@H](O)[C@H](O)[C@H]1O)[C@H]1CC[C@]2(C)[C@@H]1[C@H](O)C[C@@H]1[C@@]3(C)CC[C@H](O)C(C)(C)[C@@H]3[C@@H](O[C@@H]3O[C@H](CO)[C@@H](O)[C@H](O)[C@H]3O[C@@H]3OC[C@@H](O)[C@H](O)[C@H]3O)C[C@]12C [Notoginsenoside R1] | 1.04 | 1.01 | 1 | 0.991 | 1.15 | 0.995 | 1.21 | 1.09 | 0.982 | 1.01
12 | O=C(O)CCc1ccc(O)cc1O [Hydroumbellic acid] | 1.11 | 1.05 | 0.973 | 1.06 | 0.989 | 1.16 | 1.1 | 1.13 | 1.1 | 1.04
13 | CC(C)N(CCCCOCC(=O)NS(C)(=O)=O)c1cnc(-c2ccccc2)c(-c2ccccc2)n1 [Selexipag] | 1.04 | 1.01 | 1.07 | 1.07 | 1.05 | 1.12 | 1.14 | 1.11 | 1.1 | 1.09
14 | O=c1ccc2ccc(O)cc2o1 [7-Hydroxycoumarin] | 1.06 | 1.06 | 1.05 | 0.997 | 1.11 | 1.01 | 1.07 | 1.15 | 0.986 | 1.05
15 | [I-].[K+] [Potassium iodide] | 1.06 | 1.08 | 1.11 | 1.03 | 1.08 | 1.03 | 1.21 | 1.05 | 1.07 | 1.07
16 | O=c1c(O)c(-c2cc(O)c(O)c(O)c2)oc2cc(O)cc(O)c12 [Myricetin] | 0.403 | 0.684 | 0.387 | 0.742 | 0.505 | 0.659 | 0.543 | 0.424 | 0.604 | 0.969
17 | Cc1cc(NC(=O)c2cccc(NC(=O)/C=C/CN(C)C)c2)ccc1Nc1nccc(-c2cccnc2)n1 | 1.03 | 1.05 | 0.972 | 1.01 | 1.04 | 1.02 | 1.08 | 1.05 | 1.06 | 0.942
18 | CNC(=O)c1ccc(C)c(-n2c(C)cc(OCc3ccc(F)cc3F)c(Br)c2=O)c1 | 1.02 | 1.03 | 1.03 | 1.02 | 1.19 | 1.05 | 1 | 1.08 | 0.914 | 1.04
19 | COC1=CC(=O)c2ccccc2C1=O [2-Methoxynaphthoquinone] | 1.01 | 1.03 | 0.993 | 1.05 | 1.06 | 1.06 | 1.14 | 1.19 | 0.946 | 1.07

Row | SMILES | normalised indicator fluorescence (hsa-mir-191 loop; [1]) | normalised indicator fluorescence (hsa-mir-191 loop; [2]) | normalised indicator fluorescence (hsa-mir-21 loop; [1]) | normalised indicator fluorescence (hsa-mir-21 loop; [2]) | normalised indicator fluorescence (hsa-mir-221 loop; [1]) | normalised indicator fluorescence (hsa-mir-221 loop; [2]) | normalised indicator fluorescence (hsa-mir-374a loop; [1]) | normalised indicator fluorescence (hsa-mir-374a loop; [2]) | normalised indicator fluorescence (hsa-mir-6850 loop; [1]) | normalised indicator fluorescence (hsa-mir-6850 loop; [2])
20 | CC1(C)C=Cc2c(ccc3c2OC[C@@H](c2ccc(O)cc2O)C3)O1 [Glabridin] | 1.07 | 1.05 | 1.05 | 1.03 | 1.04 | 1 | 1.13 | 1.2 | 0.981 | 1.01
21 | CCc1cc(C(N)=S)ccn1 [Ethinamide] | 1.07 | 1.01 | 1.1 | 1.04 | 1.04 | 1.07 | 1.18 | 1.2 | 1.04 | 1.05
22 | Cc1cccc(CC(=O)N2CCc3c2ccc(-c2cn(C)c4ncnc(N)c24)c3F)n1 | 1.03 | 1.06 | 1 | 1.04 | 1.08 | 1.01 | 1.14 | 1.06 | 0.973 | 0.993
23 | CN1CCN(c2nc(C3=C(c4c[nH]c5ccccc45)C(=O)NC3=O)c3ccccc3n2)CC1 [Sotrastaurin] | 0.995 | 1.01 | 1.13 | 1.04 | 1.03 | 0.999 | 1.19 | 1.3 | 0.954 | 0.996
24 | NC(=O)c1ccc(N(C(N)=O)c2c(F)cccc2F)nc1-c1ccc(F)cc1F | 0.984 | 1.01 | 0.905 | 1.02 | 1.06 | 0.999 | 1.15 | 1.19 | 0.94 | 1.03
25 | Cc1c(C)c2c(c(C)c1O)CCC(C)(C(=O)O)O2 (stereo not given) [Trolox] | 1.03 | 1.05 | 1.02 | 0.957 | 1.05 | 1.12 | 1.11 | 1.22 | 1.02 | 1.07
26 | CCNC(=O)c1noc(-c2cc(Cl)c(O)cc2O)c1-c1ccc(OC)cc1 | 1.05 | 1.04 | 1.06 | 1.06 | 1.06 | 0.964 | 1.1 | 1.17 | 1.03 | 1.05
27 | O=C(O)/C=C/c1ccc(Cn2ccnc2)cc1 [Ozagrel hydrochloride] | 0.95 | 0.992 | 1.01 | 1.02 | 1 | 0.921 | 1.07 | 1.12 | 1.02 | 1.03
28 | COc1ccc(C2CC(=O)c3c(O)cc(OC4OC(COC5OC(C)C(O)C(O)C5O)C(O)C(O)C4O)cc3O2)cc1OC (stereo not given) [Methyl hesperidin] | 0.968 | 1.08 | 0.942 | 0.97 | 1.05 | 1.03 | 1.14 | 1.14 | 0.967 | 1.07
29 | C[C@H]1[C@H](C)CC[C@]2(C(=O)O[C@@H]3O[C@H](CO[C@@H]4O[C@H](CO)[C@@H](O[C@@H]5O[C@H](C)[C@H](O)[C@@H](O)[C@H]5O)[C@H](O)[C@H]4O)[C@@H](O)[C@H](O)[C@H]3O)CC[C@]3(C)C(=CC[C@@H]4[C@@]5(C)C[C@@H](O)[C@H](O)[C@@](C)(CO)[C@@H]5CC[C@]43C)[C@H]12 [Asiaticoside] | 1.02 | 1.03 | 0.968 | 0.996 | 0.992 | 1.03 | 1.09 | 1.16 | 1.03 | 1.11
30 | CN(NC(=O)CC(=O)NN(C)C(=S)c1ccccc1)C(=S)c1ccccc1 [Elesclomol] | 1.05 | 1.03 | 1.06 | 1.03 | 1.04 | 0.964 | 1.09 | 1.18 | 1.02 | 1.02
31 | CCCC(C(=O)OCCN(CC)CC)(c1ccccc1)c1ccccc1 [Proadifen hydrochloride] | 1.01 | 1.04 | 0.923 | 1 | 1.08 | 1.05 | 1.16 | 1.17 | 0.941 | 1.02
32 | COc1ccc(C(=C2C(=O)Nc3ccccc32)c2ccc(OC)cc2)cc1 | 1 | 1.03 | 0.92 | 1.03 | 1.1 | 1.09 | 1.08 | 1.15 | 0.944 | 1.03
33 | Nc1c(Br)cc(Br)cc1CN[C@H]1CC[C@H](O)CC1 [Ambroxol] | 0.949 | 1.04 | 0.88 | 1.17 | 1.04 | 1.02 | 1.16 | 1.12 | 0.965 | 1.06
34 | O=C(O)/C=C/c1ccc(Cn2ccnc2)cc1 [Ozagrel] | 0.962 | 1.05 | 0.996 | 1.03 | 1.07 | 1.05 | 1.12 | 1.19 | 0.929 | 1.03
35 | CC(C)c1cc(-c2n[nH]c(=O)n2-c2ccc3c(ccn3C)c2)c(O)cc1O [Ganetespib] | 1.04 | 1.03 | 1 | 1.04 | 1.03 | 1.08 | 1.07 | 1.14 | 0.915 | 1
36 | O=c1ncn2nc(Sc3ccc(F)cc3F)ccc2c1-c1c(Cl)cccc1Cl [Neflamapimod] | 1.04 | 1.05 | 0.973 | 1.04 | 1.03 | 1.22 | 1.07 | 1.3 | 0.955 | 1.02
37 | COc1ccc(-c2nc(-c3cc(C(F)(F)F)cc(C(F)(F)F)c3)n(Cc3ccc(C(N)=O)cc3)c2-c2ccc(OC)cc2)cc1 [Apoptozole] | 0.992 | 1.01 | 1.01 | 1.03 | 1.05 | 1.21 | 1.06 | 1.36 | 0.966 | 0.976
